Source: PubChem (several laboratories)
Cardiac RTF inh: cardiac RTF calcium desensitization | IANBD-labeled cardiac RTF, Ca2+ fluorescence | inhibition, % at 7.15 µM | hit rate 0.12% among 340,000 | AID 493244;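 active = inhibition above the mean inhibition of all tested compounds plus 3 SD, cut at about 17% in these data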;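 note: assay run at fixed EC70 calcium of 1.6 mM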
cardiac RTF act: increases calcium sensitivity of human cardiac regulated thin filaments; P19429+P45379; IANBD-labeled TnC RTF fluorescence at EC20 calcium; 0% EC20 calcium, 100% full calcium; activation, % at 7.2 µM; hit rate 0.24% among 340,000; AID 493008;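 active = activation above the mean over all tested compounds plus 3 SD, cut at about 30% in these data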;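 note: rise in fluorescence read as greater calcium sensitivity of cardiac thin filaments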
E coli Lon inh: inhibitors of E. coli Lon protease; inhibition, % at 7.94 µM; hit rate 0.42% among 360,000; purified E. coli Lon protease, fluorescence polarization; AID 602123; P0A9M0; in the data active = inhibition above about 13%, passing the limit was not always enough;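 note: 0% = enzyme with probe and DMSO and 100% = no enzyme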
Target sequence (P0A9M0 whole entry, looked up): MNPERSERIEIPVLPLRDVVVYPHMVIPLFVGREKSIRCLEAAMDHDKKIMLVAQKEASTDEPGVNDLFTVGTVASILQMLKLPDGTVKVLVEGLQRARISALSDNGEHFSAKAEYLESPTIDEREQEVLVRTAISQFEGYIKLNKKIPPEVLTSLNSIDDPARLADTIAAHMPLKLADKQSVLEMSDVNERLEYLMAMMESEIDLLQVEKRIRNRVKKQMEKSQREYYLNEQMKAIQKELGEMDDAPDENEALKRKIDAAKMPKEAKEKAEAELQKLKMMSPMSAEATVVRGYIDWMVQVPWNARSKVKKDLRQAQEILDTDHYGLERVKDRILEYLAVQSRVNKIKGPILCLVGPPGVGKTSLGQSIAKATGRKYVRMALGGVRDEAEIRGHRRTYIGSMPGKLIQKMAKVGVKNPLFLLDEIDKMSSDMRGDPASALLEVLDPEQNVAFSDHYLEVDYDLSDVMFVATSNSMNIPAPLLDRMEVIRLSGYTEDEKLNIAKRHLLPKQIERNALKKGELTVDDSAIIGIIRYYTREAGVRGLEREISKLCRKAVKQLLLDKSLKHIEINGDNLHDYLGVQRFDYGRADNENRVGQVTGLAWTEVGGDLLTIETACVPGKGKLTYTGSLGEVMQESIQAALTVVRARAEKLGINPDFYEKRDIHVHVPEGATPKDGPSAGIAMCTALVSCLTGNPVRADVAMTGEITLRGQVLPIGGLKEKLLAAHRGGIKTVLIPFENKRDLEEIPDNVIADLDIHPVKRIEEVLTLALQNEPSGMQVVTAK
Keap1 Nrf2 FP: Keap1-Nrf2 (human) interaction inhibition. Q14145. Keap1 Kelch-Nrf2 peptide fluorescence polarization, 1536-well. inhibition, % at 9.4 µM. hit rate 0.15% among 340,000. AID 504523; in the data active = inhibition above about 12%;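 note: human Keap1 Kelch domain with fluorescein labeled Nrf2 9mer peptide probe; 0% = neutral control wells and 100% = peptide positive control; higher means more block of Keap1 binding to Nrf2 peptide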
C-LANA FP: inhibitors of KSHV LANA C-terminal domain DNA binding | hit rate 0.078% among 340,000 | MBP-C-LANA/FAM-LBS DNA binding, fluorescence polarization | inhibition, % at 9 µM | AID 504423;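 active = highest replicate inhibition at or above 60% at 9 µM, even if other replicates fall short; inactive = all replicates below 60% inhibition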;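 note: 0% = neutral control wells and 100% = 4 µM acridine orange control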
RTF Ca inh conf: cardiac RTF calcium sensitivity inhibition, confirmation; shares compounds with Cardiac RTF inh; reconstituted cardiac thin filaments, calcium sensitivity fluorescence; inhibition, % at 7.15 µM; hit rate 8% among 360; in the data active = inhibition above about 18%
Keap1 Kelch bind: binds and thermally shifts human Keap1 Kelch domain; shares compounds with Keap1 Nrf2 FP; Keap1 Kelch thermal shift, delta Tm; hits give high values; max delta Tm, degrees C; hit rate 8% among 400; AID 651823; in the data active = max delta Tm above about 0.48 degrees C
E coli Lon conf: confirmation of E. coli Lon protease inhibitors; AID 602230; shares compounds with E coli Lon inh; inhibition, % at 7.94 µM; hit rate 31% among 1,400; purified E. coli Lon, fluorescence polarization; in the data active = inhibition above about 16%;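 note: 0% = enzyme with probe and DMSO and 100% = no enzyme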
* = called active by the depositor; i = inactive; nt = no result shown; + = active, no number; ! = not active in a repeat. The list is not random: actives were taken first. Their share in the collection is about 0.74%.

SMILES | Cardiac RTF inh | cardiac RTF act | E coli Lon inh | Keap1 Nrf2 FP | C-LANA FP | others
COc1ccc(C(c2nnnn2C(C)(C)C)N2CCC3(CC2)C(=O)NCN3c2ccccc2)cc1 (centres undefined) | nt | nt | 1.2 | nt | nt
COc1ccc2[nH]c(C)c(CCNCc3cccnc3)c2c1 | -4.9 | -1.6 | 68.6* | 8.1 | 13.3 | E coli Lon conf=32.9*
CN1/C(=C\C=C2C(=O)NC(=S)NC2=O)C(C)(C)c2ccccc21 | i | 433.2* | i | -7.5 | -1.3
CN1C(=O)C(=Cc2ccc(N3CCCCCC3)o2)C(=O)N(C)C1=S | -14.7 | 58.0* | -123.2 | -9.9 | -2.1
Cc1ccccc1N1C(=O)NC(=O)/C(=C\c2cc(Br)c(N3CCOCC3)o2)C1=O | -50.5 | 64.4* | -230.9 | -205.1 | -38.6
CCOC(=O)C1CCN(/C=C2/C(=O)NC(=O)N(c3cccc(C)c3C)C2=O)CC1 | 6.8 | -4.2 | -9.9 | -4.7 | -0.2
O=C1NC(=O)C(=CN2CCc3ccccc32)C(=O)N1 | -12.5 | 6.7 | 6.3 | -0.9 | 2.9
Cc1cccc(C)c1-n1nnnc1C(c1ccccc1OC(F)(F)F)N1CCC(n2c(=O)[nH]c3ccccc32)CC1 (centres undefined) | nt | nt | -4.9 | nt | nt
CCCCCn1c(=O)c(C(=O)NCCc2ccccc2)c(O)c2ccccc21 | -6.8 | -6.1 | -9.6 | 0.2 | 1.9
CC(C)(C)NC(=S)N1Cc2ccccc2-n2nncc2C1 | nt | nt | -8.5 | nt | nt
Cc1cccc(-n2c(O)c(/C=C/C=Nc3ccccc3)c(=O)[nH]c2=O)c1 | -100.5 | 77.1* | i | -122.4 | -18.2
Cc1cc(/C=C2\C(=O)NC(=O)N(C)C2=O)c(C)n1-c1ccc2c(c1)OCO2 | -11.8 | 0.2 | -4.1 | -6.4 | 0.4
CCc1nn2c(=O)c(F)c(N3CCNCC3)nc2s1 | nt | nt | -6.0 | nt | nt
CC1=C(O)C(=O)C=C2C1=CC=C1C2(C)CCC2(C)C3CC(C)(C(=O)O)CCC3(C)CCC12C (centres undefined) | 6.4 | -5.2 | 12.0 | -4.2 | -0.5
Cc1ccc(Sc2ccc(C=C3C(=O)N(C)C(=O)N(C)C3=O)o2)cc1 | -39.0 | 8.9 | -115.9 | -8.9 | -1.0
CC(C(=O)Nc1ccc(Br)cc1C(=O)c1ccccc1)N1CCCCC1 (centres undefined) | -3.2 | -3.2 | 24.4* | -0.5 | -0.6
C1=C(c2c[nH]c3ccccc23)CCN(Cc2ccccc2)C1 | 3.0 | 1.5 | 1.5 | -2.4 | -3.2
O=c1cc(C(F)(F)F)c2cc3c4c(c2o1)CCCN4CCC3 | i | 544.9* | + | 13.6* | 19.3 | Keap1 Kelch bind=-0.05;E coli Lon conf=167.0*
CCOC(=O)C1CCCN(c2ccc([N+](=O)[O-])c3nonc23)C1 (centres undefined) | -480.8 | 392.9* | 192.8* | -10.9 | 89.7* | E coli Lon conf=186.4*
CCOC(=O)[C@]12Cc3cc(C)ccc3[C@H]1N(Cc1ccccc1)C(=O)c1cc(F)c(F)cc12 | nt | nt | -2.4 | nt | nt
CCCCn1c(=O)c(C(=O)NCc2ccccc2OC)c(O)c2ccccc21 | 0.1 | -7.5 | 66.3* | -2.1 | -0.3 | E coli Lon conf=-1.4
COc1ccc(N2C(=O)/C(=C/c3ccc(C)o3)C(=O)NC2=S)c(OC)c1 | -5.9 | 3.3 | -25.3 | -7.4 | -1.2
OC1(c2ccccc2)CCNC2CCCCC21 (centres undefined) | 4.9 | -1.7 | 1.0 | 2.9 | 3.7
OC12CCCCC1C(c1ccccc1)NCC2 (centres undefined) | 3.2 | 209.9* | 5.5 | 1.5 | -0.6
Cc1cccc(N2C(=O)/C(=C/c3ccc(N4CCN(C)CC4)o3)C(=O)NC2=S)c1C | -45.4 | 89.0* | -134.1 | -154.1 | -33.5
SMILES | Cardiac RTF inh | cardiac RTF act | E coli Lon inh | Keap1 Nrf2 FP | C-LANA FP | others
O=C1NC(=O)N(Cc2ccccc2)C(=O)/C1=C\N1CCCc2ccccc21 | -62.3 | 36.3* | -265.2 | -34.1 | -0.8
CCC1(CCC(C)C)C(=O)NC(=O)N(c2ccccc2)C1=O (centres undefined) | nt | nt | -2.0 | nt | nt
Oc1cc(Cl)c(Cl)c(Cl)c1Cl | -0.2 | 0.8 | 48.9* | 1.4 | -0.6 | E coli Lon conf=-12.4
Nc1c2c(nc3ccccc13)CCN(Cc1ccccc1)C2 | -32.9 | 17.4 | 197.8* | 10.5 | 7.9 | E coli Lon conf=1.8
CCOC(=O)[C@]12Cc3cc(Cl)ccc3[C@H]1N(C1CCCCC1)C(=O)c1ccccc12 | nt | nt | -8.3 | nt | nt
CCN1C(=O)NC(=O)/C(=C\c2cn(CC(=O)N3CCCCC3)c3ccccc23)C1=O | -3.3 | 2.3 | -33.0 | 20.6* | 36.6 | Keap1 Kelch bind=-0.11
O=c1[nH]c(O)c(/C=C2\C=Nc3ccc(OCc4ccccc4)cc32)c(=O)[nH]1 | -64.1 | 47.6* | 26.9* | -2.5 | 4.7 | E coli Lon conf=30.4*
COC(=O)C1=C(c2ccc(F)cc2OCc2ccccc2)C[C@@H]2CC[C@H]1N2C(=O)NCc1ccc2c(c1)OCO2 | -13.0 | 3.8 | -6.1 | -1.3 | 0.4
CCCCCN1C(=O)c2cc(OC)ccc2[C@@]2(C(=O)OCC)Cc3cc(Cl)ccc3[C@@H]12 | nt | nt | -3.6 | nt | nt
Cc1nn(Cc2ccccc2Cl)c(Cl)c1C(=O)O | -4.0 | -0.6 | 15.3* | -1.8 | -2.1 | E coli Lon conf=-42.7
c1ccc(CCCN2CCN(CCOC(c3ccccc3)c3ccccc3)CC2)cc1 | -13.9 | 0.1 | 0.8 | -5.3 | 0.1
Nc1ccc2nonc2c1[N+](=O)[O-] | -130.6 | 102.2* | 193.5* | 52.2* | 80.3* | Keap1 Kelch bind=-0.08;E coli Lon conf=+
COc1ccc2cc(C(=O)C3CCCN(C4CCOCC4)C3)ccc2c1 (centres undefined) | -9.9 | -1.3 | 102.7* | -1.4 | -0.2 | E coli Lon conf=-0.9
CN1CCN(Cc2ccc(N)cc2)CC1 | -13.4 | 1.0 | -3.5 | -3.0 | -1.3
CN(C)[C@@H]1C(=O)C(C(N)=O)=C(O)[C@@]2(O)C(=O)C3=C(O)c4c(O)cccc4[C@@](C)(O)C3[C@H](O)C12 (some centres undefined) | 20.5*! | 10.5 | 70.6 | -7.0 | 72.3*! | RTF Ca inh conf=-4.8
CN1CCN(Cc2cc(C(C)(C)C)c(O)c(C(C)(C)C)c2)CC1 | 6.5 | -6.9 | 25.2* | -7.7 | 0.8 | E coli Lon conf=-9.1
O=Cc1c(C(=O)O)n(Cc2ccc(Cl)cc2)c2ccccc12 | -342.8 | 319.9* | -76.8 | -84.6 | -11.3
NC(Cc1ccc(F)cc1)c1csc(Nc2ccccn2)n1 (centres undefined) | nt | nt | -15.6 | nt | nt
CNS(=O)(=O)c1ccc(N=Cc2c(O)n(-c3cccc(C)c3)c(=O)[nH]c2=O)cc1 | -10.4 | 1.7 | -20.4 | -9.6 | -0.8
CCCCn1nnnc1C(CCSC)N1CCC(n2c(=O)[nH]c3ccccc32)CC1 (centres undefined) | nt | nt | -10.9 | nt | nt
CCc1ccccc1N1C(=O)/C(=C/c2ccc(N3CCN(C)CC3)o2)C(=O)NC1=S | -40.8 | 65.3* | -107.1 | -98.8 | -21.5
c1ccc(C2(NC3=NCCO3)CCCCC2)cc1 | nt | nt | -8.8 | nt | nt
Fc1ccc(C(OCCN2CCN(CCCc3ccccc3)CC2)c2ccc(F)cc2)cc1 | 17.1* | -2.7 | -3.6 | 0.5 | 2.2 | RTF Ca inh conf=-1.9
